According to the supplement of paper PMC12669032:

Tests used:
Assay in all cases: growth AUC relative to DMSO control (median of replicates) (fraction); higher = more growth (less inhibition), active = hit call of the paper
Conditions in all cases: 20 µM; 24 h;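 active = AUC reduced over 20% with Padj below 0.05 in at least 2 of 3 replicates; inactive = otherwise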
Akkermansia muciniphila = system: Akkermansia muciniphila
In short: (§1)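 Each value is the median of three biological replicates, grown on separate days, of a gut bacterial monoculture incubated anaerobically at 37 °C in mGAM with 20 µM compound (1% DMSO). Cultures started at OD600 0.05 and were read at OD600 hourly for 24 h, with the minimum OD set to 0. Area under the growth curve was normalised to the plate median of solvent-only wells, or to row and column medians on the industrial chemical plate.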

Bacteroides caccae = system: Bacteroides caccae
In short: as §1

Bacteroides clarus = system: Bacteroides clarus
In short: as §1

Bacteroides dorei = system: Bacteroides dorei
In short: as §1

Bacteroides stercoris = system: Bacteroides stercoris
In short: as §1

[1] = system: Bacteroides thetaiotaomicron
In short: as §1

Bacteroides uniformis = system: Bacteroides uniformis
In short: as §1

[2] = system: Bifidobacterium longum subsp. longum
In short: as §1

Clostridium difficile = system: Clostridium difficile
In short: as §1

Collinsella aerofaciens = system: Collinsella aerofaciens
In short: as §1

Measured: growth AUC

CC(C)N(C(=O)CS(=O)(=O)[O-])c1ccccc1.[Na+]
inactive: Akkermansia muciniphila 1.01 | Bacteroides caccae 1.02 | Bacteroides clarus 1.02 | Bacteroides dorei 1.04 | Bacteroides stercoris 0.909 | [1] 0.955 | Bacteroides uniformis 1.05 | [2] 1.29 | Clostridium difficile 1.06 | Collinsella aerofaciens 0.967

CCc1cccc(C)c1NC(=O)CS(=O)(=O)[O-].[Na+]
inactive: Akkermansia muciniphila 0.926 | Bacteroides caccae 1.03 | Bacteroides clarus 0.962 | Bacteroides dorei 1.03 | Bacteroides stercoris 0.937 | [1] 1.01 | Bacteroides uniformis 0.991 | [2] 0.975 | Clostridium difficile 1.06 | Collinsella aerofaciens 1.11

NS(=O)(=O)[O-].[NH4+]
inactive: Akkermansia muciniphila 1.11 | Bacteroides caccae 1.01 | Bacteroides clarus 1.03 | Bacteroides dorei 1.02 | Bacteroides stercoris 1.05 | [1] 1.02 | Bacteroides uniformis 1.05 | [2] 1.06 | Clostridium difficile 1.05 | Collinsella aerofaciens 0.998

N#CC(=NOCC1OCCO1)c1ccccc1
inactive: Akkermansia muciniphila 1.03 | Bacteroides caccae 0.834 | Bacteroides clarus 0.992 | Bacteroides dorei 0.963 | Bacteroides stercoris 1.06 | [1] 0.981 | Bacteroides uniformis 0.96 | [2] 1.06 | Clostridium difficile 1.02 | Collinsella aerofaciens 0.936

CCCCCCCCOC(=O)COc1cc(Cl)c(Cl)cc1Cl
inactive: Akkermansia muciniphila 1.05 | Bacteroides caccae 0.98 | Bacteroides clarus 1 | Bacteroides dorei 0.968 | Bacteroides stercoris 1.11 | [1] 1.01 | Bacteroides uniformis 0.982 | [2] 0.97 | Clostridium difficile 1.02 | Collinsella aerofaciens 0.94
